PubChem BioAssay (NCATS)
Results filed as inconclusive are left out. Activity calls are given as the source filed them. Calls follow the shape of the dose curve; as a rule, active = well fitted curve in the direction sought with a large enough effect; inconclusive = small, poorly fitted or top-dose-only effect, or another doubt; inactive = no such curve, though single readings can be large; an effect the other way counts as inactive or inconclusive.

Tests used:
[1] = MultiTox-Fluor Cytotoxicity Assay - LYMP1-002 - Dead Cells (AID 960);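 also: cells exposed to compound for 16 h at 37 °C; nearly all actives have a fitted effect of over 60% in size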
Outline: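 LYMP1-002 cells 2500/well; 5 hr 37 C pre-incubation; compound 16 hr 37 C; MultiTox-Fluor reagent 60 min RT; dead-cell fluor Ex/Em 485/520. Norm. to DMSO (0%) vs 15 uM tetraoctylammonium bromide (100%); Hill AC50.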

[2] = MultiTox-Fluor Cytotoxicity Assay - LYMP1-003 - Dead Cells (AID 961);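 also: cells exposed to compound for 16 h at 37 °C; nearly all actives have a fitted effect of over 70% in size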
Outline: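 Human lymphoblastoid LYMP1-003 cells (2500/well) were treated with compounds for 16 hr at 37 C in complete medium. Dead-cell protease release was read by bis-AAF-R110 fluorescence (Ex/Em 485/520). AC50 came from Hill fits, normalized to DMSO and 15 uM tetraoctylammonium bromide.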

[3] = MultiTox-Fluor Cytotoxicity Assay - LYMP1-003 - Live Cells (AID 962);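 also: cells exposed to compound for 16 hours at 37 °C; cytotoxic hits lower the live-cell protease signal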
Outline: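 qHTS, 1536-well; 2500 cells/well LYMP1-003; 5 hr 37 C settle; cpd 16 hr 37 C; MultiTox-Fluor reagent 60 min RT; live-cell protease fluor. 405/510; Hill-fit AC50; tetraoctylammonium bromide pos. ctrl.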

[4] = Cell Viability - LYMP1-003 - Assay at 24 hr (AID 963)
Outline: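 Cells seeded at 2500/well, 5 hr at 37 C; compounds added; 24 hr at 37 C; CellTiter-Glo added, 30 min room temperature; luminescence read. Decrease in ATP taken as cytotoxicity, AC50 from Hill modelling.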

[5] = Cell Viability - LYMP1-003 - Assay at 40 hr (AID 964); also: series mostly up to about 92 µM; nearly all actives have a fitted effect of over 60% in size
Outline: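 Cells were seeded at 2500 per well and incubated 5 hr at 37 C. Compounds were added across a concentration series and left 40 hr at 37 C. CellTiter-Glo was added for 30 min at room temperature before luminescence reading.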

[6] = Cell Viability - LYMP2-003 (AID 965);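 also: cells exposed to compounds for 24 h before reading; nearly all actives have a fitted effect of over 50% in size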
Outline: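 Seed 2500 lymphoblastoid cells/well; incubate 5 hr, 37 C; add compounds; incubate 24 hr, 37 C; add CellTiter-Glo, 30 min RT; read luminescence. AC50 from Hill fit.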

[7] = Cell Viability - LYMP2-004 (AID 966); also: nearly all actives have a fitted effect of over 65% in size
Outline: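 Cells seeded 2500/well, rested 5 hr at 37 C, dosed across a concentration series, incubated 24 hr at 37 C, then CellTiter-Glo added for 30 min at room temperature and luminescence read. Hill fitting gave AC50.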

[8] = Cell Viability - LYMP2-009 (AID 968); also: series mostly up to about 92 µM; nearly all actives have a fitted effect of over 55% in size
[9] = Cell Viability - LYMP2-011 (AID 969); also: nearly all actives have a fitted effect of over 60% in size
Outline: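 2500 cells/well, 5 hr 37 C; compound added, 24 hr 37 C; CellTiter-Glo 30 min RT; luminescence. qHTS concentration-response, Hill-equation AC50. Tetraoctylammonium bromide positive control.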

[10] = Cell Viability - LYMP2-013 (AID 970); also: series mostly up to about 92 µM; nearly all actives have a fitted effect of over 55% in size
Outline: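 qHTS; 2500 lymphoblastoid cells/well; 5 hr 37 C settle; cpd 24 hr 37 C; CellTiter-Glo, 30 min RT; luminescence. AC50 = Hill fit.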

[11] = Cell Viability - LYMP2-015 (AID 971); also: nearly all actives have a fitted effect of over 55% in size
Outline: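 Luminescent ATP read-out (CellTiter-Glo) served as the viability measure after lymphoblastoid cells were exposed to compounds for 24 hours at 37 C. Concentration-response data were fitted with the Hill equation to give AC50.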

[12] = Cell Viability - LYMP2-017 (AID 972); also: series mostly up to about 92 µM; nearly all actives have a fitted effect of over 55% in size
Outline: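 2500 cells/well, 5 h 37 C; cpd 24 h 37 C in complete medium; CellTiter-Glo, 30 min RT; luminescence (ATP). AC50 via Hill fit, qHTS.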

[13] = Cell Viability - LYMP2-019 (AID 973); also: nearly all actives have a fitted effect of over 55% in size
Outline: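 Luminescent ATP read-out (CellTiter-Glo, 30 min room temperature) served as the viability measure after 24 hr treatment of lymphoblastoid cells at 37 C. Concentration-response data were fitted to the Hill equation for AC50.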

[14] = Cell Viability - LYMP2-023 (AID 975)
Outline: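 2500 cells/well, 5 hr 37 C; cpd 24 hr 37 C; CellTiter-Glo, 30 min RT; luminescence. qHTS conc-response, Hill fit -> AC50. Pos ctrl tetraoctylammonium bromide.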

[15] = Cell Viability - LYMP2-025 (AID 976); also: series mostly up to about 92 µM
Outline: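 Seed 2500 LYMP2-025 cells/well; 5 hr at 37 C; add compound; 24 hr at 37 C; add CellTiter-Glo; 30 min RT; read luminescence. AC50 from Hill-modelled concentration-response.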

[16] = Cell Viability - LYMP2-002 (AID 977); also: series mostly up to about 92 µM
Outline: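 Luminescent ATP readout (CellTiter-Glo, 30 min room temperature) after 24 h compound exposure at 37 C of a human lymphoblastoid line, 2500 cells/well. AC50 values derived by standard Hill fitting of qHTS concentration-response data.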

[17] = Cell Viability - LYMP2-007 (AID 979);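 also: cells exposed to compound for 24 h before reading; nearly all actives have a fitted effect of over 60% in size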
Outline: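 Luminescent ATP signal (CellTiter-Glo) serves as the viability read-out after 24 hr compound treatment of lymphoblastoid cells in complete medium at 37 C. Concentration-response data were fitted to the Hill equation to give AC50 values.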

[18] = Cell Viability - LYMP2-008 (AID 980); also: nearly all actives have a fitted effect of over 60% in size
Outline: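 qHTS, human lymphoblastoid line, 2500 cells/well; 5 hr preincubation, 24 hr compound, 37 C. CellTiter-Glo ATP luminescence. AC50 via Hill equation. Tetraoctylammonium bromide positive control.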

[19] = Cell Viability - LYMP2-005 (AID 967); also: series mostly up to about 92 µM
Outline: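 Acute cytotoxicity is scored as a concentration-dependent drop in intracellular ATP in human lymphoblastoid LYMP2-005 cells after 24 h compound treatment. ATP is quantified by luciferase luminescence, and AC50 is derived by Hill-equation modelling.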

[20] = target: Alpha-galactosidase (Coffea arabica) (UniProt Q42656); assay: Counterscreen for Glucocerebrosidase Inhibitors: qHTS Assay for Coffee Bean alpha-Galactosidase at pH 4.5 (AID 957); also: series mostly up to about 77 µM
Outline: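 Coffee bean alpha-galactosidase 2 nM, substrate 4-MU-alpha-Gal 80 uM, pH 4.5 citrate/Tween-20, 20 min RT. Cpd titration 0.7 nM–77 uM. Stop pH 10, fluorescence 365/440 nm; Hill-equation AC50.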

Measured: Potency

Sequence of Alpha-galactosidase (Coffea arabica) (Q42656 whole entry, looked up): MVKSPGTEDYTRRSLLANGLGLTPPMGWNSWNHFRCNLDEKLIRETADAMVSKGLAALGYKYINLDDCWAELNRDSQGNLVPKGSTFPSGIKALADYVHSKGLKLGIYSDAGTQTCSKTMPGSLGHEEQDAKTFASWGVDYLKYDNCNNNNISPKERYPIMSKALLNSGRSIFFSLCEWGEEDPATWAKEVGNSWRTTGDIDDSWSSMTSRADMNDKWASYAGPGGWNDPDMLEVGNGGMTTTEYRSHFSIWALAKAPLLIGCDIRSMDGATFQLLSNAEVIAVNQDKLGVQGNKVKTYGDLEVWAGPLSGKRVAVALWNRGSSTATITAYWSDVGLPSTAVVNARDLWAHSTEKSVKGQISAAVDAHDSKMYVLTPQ

Nc1ccccc1C(=O)O
inactive: [1] | [2] | [3] | [4] | [5] | [6] | [7] | [8] | [9] | [10] | [11] | [12] | [13] | [14] | [15] | [16] | [17] | [18]

CCCC(C)(COC(N)=O)COC(N)=O
inactive: [1] | [2] | [3] | [4] | [5] | [6] | [7] | [19] | [8] | [9] | [10] | [11] | [12] | [13] | [14] | [15] | [16] | [17] | [18]

O=P1(N(CCCl)CCCl)NCCCO1 (stereo unspecified)
inactive: [20] | [1] | [2] | [3] | [4] | [5] | [6] | [7] | [19] | [8] | [9] | [10] | [11] | [12] | [13] | [14] | [15] | [16] | [17] | [18]

Nc1ccccc1
inactive: [2] | [3] | [4] | [5] | [6] | [7] | [19] | [8] | [9] | [10] | [11] | [12] | [13] | [14] | [15] | [17] | [18]

CC(C)NC(C)C
inactive: [1] | [2] | [3] | [4] | [5] | [6] | [7] | [19] | [8] | [9] | [10] | [11] | [12] | [13] | [14] | [15] | [16] | [17] | [18]

COC(=O)C(c1ccccc1)C1CCCCN1 (stereo unspecified)
inactive: [1] | [2] | [3] | [4] | [5] | [6] | [7] | [19] | [8] | [9] | [10] | [12] | [13] | [14] | [15] | [16] | [17] | [18]
